# Bioassay records (PubChem BioAssay)
# Hits are enriched below; roughly 21% of the tested compounds scored in any of these assays.
# Pf growth 48h: inhibits P. falciparum growth in the first generation, 48 h; Potency, µM (titrated, usually from 28.7 µM), most hits filed as inhibitors; P. falciparum luciferase growth in erythrocytes, 48 h; 5.9% of 310,000 active
#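 Firefly luciferase activity from engineered P. falciparum reports growth; inhibitors lower the luminescent signal. Cultures contained 2% hematocrit erythrocytes at 0.1% final parasitemia.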
# Shiga inhibitor: Shiga toxin inhibition. 9.2% of 290,000 active. inhibition, % at 38.7 µM. Vero cells, Shiga toxin protein synthesis inhibition reporter; in the data active = inhibition mostly above about 28%, no sharp cut-off; inactive = mostly below about 43%
# Pf growth 96h: P. falciparum growth inhibition at 96 hour, primary screen for plastid delayed-death inhibitors | Potency, µM (doses to about 28.7 µM), usual class: inhibitors | P. falciparum luciferase reporter growth, 96 h | 6.9% of 320,000 active
#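 Two parasite generations (96 h, 37 C, 5% CO2) of compound exposure in infected erythrocytes (0.05% parasitemia, 2% hematocrit). Luciferase-reporter P. falciparum; decreased luminescence indicates inhibited growth, aimed at apicoplast-acting delayed death.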
# HCV inh: inhibitors of hepatitis C virus infection; AID 651820; Potency, µM (top dose mostly 41.8 µM), hits mostly inhibitors; Huh7.5.1 HCVcc-Cre infection, luciferase reporter, 44 h; 3.4% of 340,000 active
#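 After 44 h co-culture of compound, cells and HCVcc-Cre (~0.5 moi), substrate is added for 15 min at room temperature and luciferase measured over 15 sec. Cells were seeded at 1,000/well and pre-cultured 4 h.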
# CHX counter: counter-screen hit for Shiga toxin inhibitors, cycloheximide. cell reporter, cycloheximide protein synthesis inhibition counterscreen. max response, %. 12% of 300,000 active. AID 2314; in the data active = max response mostly above about 13%, no sharp cut-off; inactive = mostly below about 14%; note: read at 38.3 µM for the half of the compounds with a filed dose
# AMA1 RON2 block: disrupts binding of P. falciparum AMA1 to RON2 | AlphaScreen AMA1-biotinylated RON2 peptide binding | Potency, µM (top dose mostly 58.2 µM), usual class: inhibitors | 0.2% of 360,000 active | AID 720542; note: nearly all actives have a fitted effect of over 45% in size
#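 AMA1 (3D7) with his tag at 25 nM final met compounds first, then biotinylated RON2 peptide at 25 nM; detection used donor plus acceptor beads, 10 µg/mL apiece, read by AlphaScreen after 30 min at room temperature.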
# Numbers stand for hits; – = inactive; ? = inconclusive; · = not tested or not shown; + = active, no number; ! = not active in a repeat; [ ] = dose if it differs, or a comment. Unless noted, calls come from the whole dose curve; as a rule, active = well fitted curve in the direction sought with a large enough effect; inconclusive = small, poorly fitted or top-dose-only effect, or another doubt; inactive = no such curve, though single readings can be large; an effect the other way counts as inactive or inconclusive.
SMILES,Pf growth 48h,Shiga inhibitor,Pf growth 96h,HCV inh,CHX counter,AMA1 RON2 block
CCC(=O)NC(c1cccs1)c1cc([N+](=O)[O-])c2cccnc2c1OC (stereo not drawn),–,·,–,·,·,·
CCC(=O)NC[C@H](Cc1ccc(OCCc2nc(-c3ccccc3)oc2C)cc1)N/C(C)=C\C(=O)c1ccc(C(F)(F)F)cc1,·,–,·,·,–,·
CCOC(=O)C(=O)Nc1nccs1,–,–,–,–,–,–
CCN(C(=O)COC(=O)CNC(=O)c1ccc(C)cc1)c1c(N)n(Cc2ccccc2)c(=O)[nH]c1=O,–,·,–,–,·,–
CCOc1ccc(CN2CCN(Cc3cccc4c3OCO4)CC2CCO)cc1 (stereo not drawn),–,–,?,–,–,–
Cn1nnnc1Sc1ncnc2scc(-c3ccccc3Cl)c12,11.7µM,·,1.65µM,·,·,·
O=C(N/N=C/c1ccc[nH]1)c1cc(-c2ccc(Cl)cc2)nc2ccccc12,?,–,?,?,–,–
CC(=O)c1ccc(N2CCN(C(=O)c3cccc(Oc4ccccc4)c3)CC2)cc1,–,–,?,–,35,–
O=C(/C=C/c1ccc([N+](=O)[O-])cc1)NNC(=O)C1CC1,–,–,–,–,–,–
COc1ccc(OC)c(C(=O)/C=C/c2ccccc2C(F)(F)F)c1,?,–,?,10µM,–,–
CC(C)c1nc2oc3c(NCCO)ncnc3c2c2c1COC(C)(C)C2,–,–,?,–,–,–
Cc1ccc(NS(=O)(=O)c2ccc(C(=O)N3CCCCCC3)cc2)cc1,10µM,·,?,?,·,–[11.6 µM]
Cc1ccc(-c2csc(NC(=O)c3ccccc3F)c2C(=O)O)cc1,–,100.2,–,–,39.3,–
Cc1csc(NC(=O)CCCC(=O)c2ccccc2)n1,–,50,?,–,22,–
CCCN(C(=O)c1cc(S(=O)(=O)N(C)c2ccc(OCC)cc2)ccc1C)C1CCS(=O)(=O)C1 (stereo not drawn),?,·,?,–,·,–
Cc1ccc(/C(N)=N/OC(=O)c2cccc(F)c2)cc1,–,115.0,–,?,37.5,–
COC(=O)[C@@H](Cc1ccccc1)NC(=O)[C@H]1CCC(=O)N1C(=O)OCc1ccccc1,–,–,–,–,–,–
S=C(Nc1ccccn1)c1ccccn1,?,71!,6.6µM!,–,42,–
COc1ccc(C(=O)/C(=C/O)N=Nc2ccc(F)cc2)cc1,–,76.4,?,?,58.2,–
O=C(CCCCCn1c(=S)[nH]c2ccc(N3CCOCC3)cc2c1=O)NC1CCN(Cc2ccccc2)CC1,?,–,–,?,–,–
COc1cc(OC)c(C(=O)Nc2cccnc2)cc1OC,–,–,?,–,–,–
CCCCNc1c(-c2ccc(OC)c(SC(C)CC)c2)nc2ccc(C)cn12 (stereo not drawn),·,·,·,?,·,–
CCN1C(=O)c2ccccc2S(=O)c2ccc(C(=O)NCCN(CC(C)C)CC(C)C)cc21 (stereo not drawn),12µM,–,–,–,–,–
Clc1nc2ccccc2cc1-c1nnn(-c2ccccc2Br)n1,·,·,·,–,·,–
CCCCN(C)S(=O)(=O)c1ccc(C(=O)Nc2nnc(CSC)o2)cc1,?,–,13µM,?,–,–
SMILES,Pf growth 48h,Shiga inhibitor,Pf growth 96h,HCV inh,CHX counter,AMA1 RON2 block
O=C(NC12CC3CC(CC(C3)C1)C2)N(Cc1ccccc1)Cc1ccncc1,?,–,–,–,–,–
COc1cccc(-c2cc(C(=O)NC3CCCCC3)no2)c1,–,81,–,–,–,–
CCc1ccc(C(=O)Nc2cc(C)ccc2F)s1,–[1.15 µM],104.8,–,–,70.2,–
Cc1cc(C(=O)NC(C)C2CCCO2)cs1 (stereo not drawn),–,–,–,–,–,–
CCCC(C(=O)NC(C)(C)C)N(CC1CCCO1)C(=O)CNS(=O)(=O)c1ccc(F)cc1 (stereo not drawn),–,–,–,–,–,–
Cn1nnnc1Sc1ccc([N+](=O)[O-])cc1Cl,?,–,–,–,–,–
COC(=O)CSc1nc(-c2cccs2)ccc1C#N,–,–,?,–,36.4,–
Cc1ccc(-c2ccccc2[C@@H]2C[C@H]3CN(C)C(=O)[C@]34CCCN24)o1,–,–,–,–,–,–
Cc1cccc(NC(=S)NCC23C=CC(O2)C2C(=O)N(c4ccc(Cl)cc4)C(=O)C23)c1 (stereo not drawn),–,–,–,–,–,–
CC1(C)CC(=O)C=C(c2ccc(-c3cnn(Cc4ccccc4)c3)cc2)C1=O,·,·,·,·,·,–
O=C(O)c1ccccc1C(=O)Nc1ccccn1,–,–,–,–,–,?
CCc1cccc(CC)c1NC(=O)c1cccc(S(=O)(=O)N2CCN(C)CC2)c1,–,–,–,·,–,–
CC(C)(C)NC(=S)NCCc1ccccc1,–,75,–,–,31,–
N#Cc1c(N)n(CCc2ccc(F)cc2)c2nc3ccccc3nc12,·,–,0.33µM,–,–,–
Cc1ccc(NC(=O)N2CCCC(c3nc(-c4ccc(F)cc4)no3)C2)cc1 (stereo not drawn),–,60,–,–,–,–
Cc1ccc(S(=O)(=O)N2CCOCC2)cc1C(=O)Nc1nc2ccccc2[nH]1,?,–,–,–,18.3,–[11.6 µM]
CCCCN(CC)C(=O)c1oc2ccc(S(=O)(=O)N3CCCC3)cc2c1C,?,–,13µM,?,–,–
CC(C)c1nnc(NC(=O)CCS(=O)(=O)c2nc(-c3cccs3)cc(C(F)(F)F)n2)s1,–,–,0.74µM,–,–,–
N#Cc1ccccc1NC(=O)CSc1nnc(-c2ccncc2)o1,–[5.75 µM],–,–,–,–,–
Cc1cccc(CC(=O)Nc2ccc(C(=O)N3CCCCC3)cc2)c1,–,–,?,·,14,–
CC(CNC(=O)CN1C(=O)c2cccnc2Oc2ccc(Cl)cc21)c1ccccc1 (stereo not drawn),–,–,?,–,–,–
COc1cc(-c2cc(=O)c3c(O)c(OC)c(OC)c(OC)c3o2)cc(OC)c1OC,–,–,–,–,–,–
C=CCN(c1ccccc1)S(=O)(=O)c1cccc(C(=O)Nc2nc3ccccc3[nH]2)c1,?,–,?,–,–,–
COCCn1cnc2c1-c1ccc(OC)c(c1)OC/C=C\COc1cccc-2c1,·,–,·,·,–,·
CCOc1ccc(NC(=O)CN2CCN(C3c4ccccc4-c4ccccc43)CC2)cc1,13.1µM,–,–,?,–,–
SMILES,Pf growth 48h,Shiga inhibitor,Pf growth 96h,HCV inh,CHX counter,AMA1 RON2 block
COc1ccc(Cl)cc1NC(=O)c1[nH]c(C)c(C(C)=O)c1C,–,–,–,–,–,–
COc1cccc(-c2nnc(NC(C)=O)o2)c1,–,–,–,–,–,–
CC(C)CNC(=O)C(=O)Nc1ccc2c(c1)N(S(=O)(=O)c1cccs1)CCC2,?,·,10µM,?,·,–
COCC(=O)N1CCCC(C(=O)c2ccc(-c3ccccc3)c(F)c2)C1 (stereo not drawn),–,–,?,?,28,–
COc1ccc(-c2nc3ccc(C)cn3c2NCc2ccccc2)cc1SC1CCCCC1,10µM,·,6.6µM,?,·,–
CCOC(=O)c1c(C)n(C)c2ccc(OCC(O)Cn3nc(C)cc3C)cc12 (stereo not drawn),?,–,·,?,–,–
